Results reported in the supplement of paper PMC6555819.

Key:
Assay in all cases: PBM binding z-score (relative to random genomic background probes); higher = stronger binding; sequences stand for … in GC…GCGATTGACAGCGTAGAATGAAGG
[1] = test system: FXR:RXRa (NR concentration 270 nM, RXRa partner concentration 90 nM)
Method in brief: (§1)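 The probes on custom Agilent 4×180K protein-binding microarrays were double-stranded, with 34-nt variable regions bearing direct-repeat seeds, single-nucleotide variants, half-site ablations and random human genomic background sequences. Incubation lasted 1 h with ligand-free nuclear receptor dimers in PBS pH 7.4, 2% milk, 0.02% Triton X-100, 1 mM DTT, 0.2 mg/mL BSA and 0.4 mg/ml salmon testes DNA. Antibodies against each partner (one per run) detected bound dimers, and fluorescence scans were regression-normalized. Binding z-scores take the random background probes as reference.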

[2] = test system: LXRa:RXRa (NR concentration 270 nM, RXRa partner concentration 90 nM)
Method in brief: as §1

[3] = test system: LXRa homodimer (NR concentration 270 nM)
Method in brief: as §1

[4] = test system: LXRb:RXRa (NR concentration 270 nM, RXRa partner concentration 90 nM)
Method in brief: as §1

[5] = test system: LXRb homodimer (NR concentration 270 nM)
Method in brief: as §1

[6] = test system: PPARa:RXRa (NR concentration 270 nM, RXRa partner concentration 90 nM)
Method in brief: as §1

[7] = test system: PPARg:RXRa (NR concentration 180 nM, RXRa partner concentration 90 nM)
Method in brief: as §1

[8] = test system: PPARg:RXRa 270nM:90nM, anti-RXR (NR concentration 270 nM, RXRa partner concentration 90 nM)
Method in brief: as §1

[9] = test system: PPARg:RXRa 30nM:10nM, anti-RXR (NR concentration 30 nM, RXRa partner concentration 10 nM)
Method in brief: as §1

[10] = test system: PPARg:RXRa 90nM:30nM, anti-RXR (NR concentration 90 nM, RXRa partner concentration 30 nM)
Method in brief: as §1

[11] = test system: PPARg:RXRa DBDmut IVT, anti-RXR (DBD mutation: RXRa K156A/R161A, NR concentration 270 nM, RXRa partner concentration 90 nM)
Method in brief: as §1

[12] = test system: PPARg:RXRa IVT, anti-PPARg (NR concentration 270 nM, RXRa partner concentration 90 nM)
Method in brief: as §1

[13] = test system: PPARg DBDmut:RXRa IVT, anti-PPARg (DBD mutation: PPARg1 K132A/R137A, NR concentration 270 nM, RXRa partner concentration 90 nM)
Method in brief: as §1

[14] = test system: PPARg DBDmut IVT, anti-PPARg (DBD mutation: PPARg1 K132A/R137A, NR concentration 270 nM)
Method in brief: as §1

[15] = test system: PPARg homodimer (NR concentration 180 nM)
Method in brief: as §1

[16] = test system: PXR:RXRa (NR concentration 270 nM, RXRa partner concentration 90 nM)
Method in brief: as §1

[17] = test system: PXR homodimer (NR concentration 270 nM)
Method in brief: as §1

[18] = test system: RARa:RXR (NR concentration 270 nM, RXRa partner concentration 90 nM)
Method in brief: as §1

[19] = test system: RARa homodimer (NR concentration 270 nM)
Method in brief: as §1

[20] = test system: RARb:RXRa (NR concentration 270 nM, RXRa partner concentration 90 nM)
Method in brief: as §1

Row | Sequence | PBM binding z-score [1] | PBM binding z-score [2] | PBM binding z-score [3] | PBM binding z-score [4] | PBM binding z-score [5] | PBM binding z-score [6] | PBM binding z-score [7] | PBM binding z-score [8] | PBM binding z-score [9] | PBM binding z-score [10] | PBM binding z-score [11] | PBM binding z-score [12] | PBM binding z-score [13] | PBM binding z-score [14] | PBM binding z-score [15] | PBM binding z-score [16] | PBM binding z-score [17] | PBM binding z-score [18] | PBM binding z-score [19] | PBM binding z-score [20]
1 | ATTTGTAGGTTAGCTGGGGTCATTCAGACTAGGC | 4.72 | 6 | 4.63 | 5.23 | 2.54 | 5.2 | 4.29 | 4.6 | 2.42 | 3.79 | 5.34 | 5.05 | 2.63 | 3.11 | 4.33 | 6.6 | 4.49 | 5.99 | 2.49 | 3.52
2 | CAGACTAGGTCAAGAGGTCAAAGTCCGCTTCCCG | 7.03 | 6.1 | 5.88 | 5.69 | 1.64 | 6.29 | 8.59 | 7.74 | 5.99 | 7.54 | 7.08 | 7.26 | 0.894 | 0.414 | 5.61 | 6.21 | 1.93 | 7.55 | 0.913 | 5.39
3 | GCCTGTAGATCAAGGTTAAGAAAGACTAAGCTAA | 0.000969 | 0.697 | -0.269 | 0.679 | -0.964 | 1.28 | 0.434 | 1.19 | 0.0672 | 0.861 | 0.625 | 0.319 | -0.514 | -0.208 | -0.292 | 0.333 | -0.503 | 0.885 | -1.02 | 0.799
4 | TAGCCTAGGTCATTCCGGGGCCAGTATAGAAAGC | 4.26 | 3.29 | 0.811 | 2.53 | 1.33 | 3.21 | 1.75 | 2.04 | 0.233 | 1.01 | 1.04 | 2.62 | -0.235 | 0.258 | 0.924 | 2.65 | -0.216 | 3.02 | -0.809 | 3.74
5 | GCGACTGGGGAAAAGCAGGTTACCATAAGGTTGG | -0.282 | -0.412 | -0.496 | 0.0547 | -1.04 | 0.442 | 0.406 | 0.154 | -0.554 | 0.0241 | 0.483 | 0.632 | -0.499 | -1.11 | 0.255 | -0.0375 | -0.35 | 0.407 | -0.675 | -0.16
6 | TGTCAAAATTCAAAGGTAACGTAAGTATCCACAC | 0.567 | 0.663 | -0.00824 | 0.809 | 0.161 | 1.13 | 0.99 | 1.47 | 0.972 | 1.39 | -0.0151 | 1.31 | 0.599 | 1.21 | 0.821 | 0.362 | 0.426 | 1.04 | 0.683 | 0.953
7 | CCTACTGGGCCATCGGGTCATTGATATCAACGTT | 1.37 | 1.03 | -0.0763 | 1.51 | -0.423 | 3.29 | 3.03 | 4.12 | 1.34 | 3.22 | 3.69 | 5 | 0.365 | -0.0654 | 1.81 | 1.9 | -0.0623 | 2.47 | -0.279 | 1.9
8 | CCTGCTAGGTCATGGTCAGATAATCTACAGTATG | 3.8 | 2.5 | 0.343 | 1.93 | 0.146 | 3.64 | 2.85 | 2.71 | 0.675 | 1.95 | 4.17 | 3.84 | 0.574 | 0.147 | 1.88 | 1.35 | -0.264 | 2.59 | 0.0727 | 3.92
9 | CCTACAGGGCCACGAAAGGTCATTGATTCAGTGA | 4.09 | 5.83 | 4.74 | 4.54 | 0.292 | 4.51 | 1.86 | 3.15 | 0.825 | 2.22 | 0.816 | 1.87 | -0.216 | -0.41 | 2.63 | 5.61 | 1.86 | 5.07 | 1.07 | 4.32
10 | TCTTGTAGATCAACAGGAGATTAAGAAAGATCGA | -0.494 | -0.198 | -0.713 | -0.321 | -0.695 | 0.133 | 0.237 | 0.964 | 2.14 | 1.68 | 1.37 | 0.548 | 1.52 | 0.865 | -0.322 | -0.306 | -0.21 | -0.526 | -0.298 | -0.393
11 | CTCGAAAGGTCGGTTGAGGTGAGAATACGGATAA | 3.46 | 1.74 | -0.255 | 1.42 | 0.119 | 2.77 | 0.632 | 1.34 | 0.543 | 0.887 | -0.0519 | 0.993 | 0.334 | 0.0546 | 0.742 | 3.13 | 0.108 | 2.11 | 0.173 | 2.98
12 | AGTATGAGGTTACCAAAGATCAGGGAAACGCTTG | 1.85 | 5.92 | 0.237 | 3.08 | 0.134 | 2.76 | 1.79 | 1.65 | 0.652 | 1.11 | 1.3 | 1.52 | 0.279 | 0.406 | 0.714 | 1.62 | 0.275 | 2.21 | 0.475 | 2.19
13 | TAGCCTAGGTCATGGGCCAGTATCCCACGCGAAC | 4.49 | 3.17 | 0.378 | 2.29 | -0.295 | 4.04 | 3.88 | 3.41 | 0.754 | 2.6 | 1.1 | 3.14 | 0.396 | -0.233 | 1.33 | 1.43 | -0.353 | 2.55 | -0.117 | 3.74
14 | CCGACTGGGGGAGAAAGGTTACCATACCATCCGG | 1.31 | 1.61 | 0.182 | 2.9 | 4.09 | 3.66 | 3.97 | 6.01 | 4.46 | 6.42 | 1.08 | 2.68 | 1.16 | 2.68 | 1.76 | 2 | 0.501 | 2.74 | 0.727 | 1.68
15 | ACTATTAGTTGACTTAGGCCAACCGATACGACGC | 0.313 | 0.281 | 0.278 | 0.209 | 1.1 | 0.0554 | 1.05 | 0.478 | 0.505 | 0.622 | 0.581 | 0.623 | 1.41 | 1.22 | 1.1 | 0.168 | 0.397 | 0.152 | 0.685 | 0.896
